Data as given in PubChem BioAssay (NCI).
About 83,000 compounds went through this panel and 20% of them were active in at least one assay; those are over-represented in the sample as a whole.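 Method: cells in 96-well plates; compound added at one concentration; 48 h incubation; percent growth measured; values under 10 scored active.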 Calls of active or inactive are those of the source.

tested on: NCI-H226 lung; assay: NCI-60 one-dose screen, 48 h (100 = growth as untreated, 0 = no growth, -100 = all killed); settings: 10 µM unless noted
Experimental: Growth inhibition of the NCI-H226 human Non-Small Cell Lung tumor cell line is measured as a screen for anti-cancer activity. Cells are grown in 96 well plates and exposed to the test compound for 48 hours. Compounds are tested at a single concentration, which is 10^-5 M for most compounds. The reported endpoint is percent growth (GI% or GIPRCNT), where numbers from 0 - 100% represent growth inhibition, and numbers from -100% - 0 represent cell death. For example, a value of 40 represents 60% growth inhibition. A value of 0 means no net growth occurred over the course of the experiment. A value of -40 indicates 40% of cells at the beginning of the experiment died by the end of the experiment. A value of -100 means all cells are dead at the end of the experiment.
NCI-60 Human Tumor Cell Lines Screen was performed using the standard one-dose NCI protocol, which is described in more detail at https://dtp.cancer.gov/discovery_development/nci-60/default.htm.
Compounds with GIPRCNT values below 10 were considered active. Activity score was based on GIPRCNT using the following formula: […]
Score is 0 for GIPRCNT values of 100 or above, 50 for GIPRCNT values of 0, and 100 for GIPRCNT values of -100.

| SMILES | growth |
| --- | --- |
| CCCCCc1ccc(S(=O)(=O)Nc2cc(-c3csc(NC(=O)CN4CCN(CCO)CC4)n3)ccc2OC)cc1 | 82.9% (inactive) |
| Cc1ccc2sc3c(c2c1)OC(N)=C(C#N)C3c1cccc(F)c1 (stereo not given) | -22.2% (active) |
| Clc1cccc(/C=N/Nc2nc(N/N=C/c3cccc(Cl)c3Cl)nc(N3CCCCC3)n2)c1Cl | 97.5% (inactive) |
| O=C(Cn1cc[n+](CC(=O)c2ccc(-c3ccccc3)cc2)c1)Nc1cccc2cccnc12 | 83.7% (inactive) |
| COc1ccc2[nH]cc(/C=N/Nc3nc4ccccc4s3)c2c1 | 75.6% (inactive) |
| Cc1ccc(NC(=S)NNC(=S)Nc2ccc(C)cc2)cc1 | 103% (inactive) |
| Nc1nc(-c2cccc([N+](=O)[O-])c2)c(N=Nc2ccccc2)s1 | 73.1% (inactive) |
| CC(C)(C)c1ccc(-c2nnc(-c3nc4ccccc4nc3Cl)o2)cc1 | 86.5% (inactive) |
| Cc1ccc(-c2cc3nc(C(Cl)Cl)nc(C)n3n2)cc1 | 94.6% (inactive) |
| Nc1ncc(-c2ccc(NS(=O)(=O)c3ccc(Cl)c(Cl)c3)cc2)[nH]1 | 87.3% (inactive) |
| N#Cc1c(-c2cccs2)cc(-c2cnccn2)nc1SCC(=O)Nc1ccc(Br)cc1 | 81.5% (inactive) |
| COc1ccc([C@@H]2[C@@H](O)C(=O)N2c2cc(OC)c(OC)c(OC)c2)cc1F | 36.9% (inactive) |
| COc1ccc(CCN2C(=O)CSC2=S)cc1 | 115% (inactive) |
| CC(=O)Nc1cccc(Nc2nc(N[C@H](C)c3ccccc3)c3ccccc3n2)c1 | 82.6% (inactive) |
| COc1cc(OC)c(/C=C/S(=O)(=O)Cc2ccc(OC)c(NC(=O)CCC(=O)NO)c2)c(OC)c1 | 27.2% (inactive) |
| COc1c(N2CC3CCCNC3C2)c(F)cc2c(=O)c(C(=O)N/N=C/c3ccc(N(C)C)cc3)cn(C3CC3)c12 (stereo not given) | 98.5% (inactive) |
| O=S(=O)(NCCCNc1nccc(-c2[nH]c(-c3ccccc3)nc2-c2ccc(Cl)c(O)c2)n1)c1ccc(Br)cc1 | 38.3% (inactive) |
| Fc1ccc(-c2cc3nc(C(Cl)Cl)nc(-c4ccco4)n3n2)cc1 | 93.2% (inactive) |
| NS(=O)(=O)c1ccc(-n2cc(CN3CCCCC3)nn2)cc1 | 98.6% (inactive) |
| O=C(c1ccc(O)c(C(=O)N2Cc3ccc(OCCC[P+](c4ccccc4)(c4ccccc4)c4ccccc4)cc3C2)c1)N1Cc2cccc(F)c2C1 | 92.3% (inactive) |

| SMILES | growth |
| --- | --- |
| COc1cccc2c1CN(C(=O)c1ccc(O)c(C(=O)N3Cc4ccc(OCCC[P+](c5ccccc5)(c5ccccc5)c5ccccc5)cc4C3)c1)C2 | 86.9% (inactive) |
| O=S(=O)(NCCCNc1nccc(-n2cnc3ccccc32)n1)c1ccc(C(F)(F)F)cc1 | 77.8% (inactive) |
| CN1CCC(n2cc(Nc3ncc4c(=O)n(-c5c(Cl)cccc5Cl)cc(Br)c4n3)cn2)CC1 | 33.9% (inactive) |
| C=CCN(C)S(=O)(=O)/N=C1\NC(=O)NC1=C(Cl)Cl | 89% (inactive) |
| COC(=O)c1[nH]nc2c1C1(C(=O)N(C)c3ccccc31)C(C#N)=C(N)O2 (stereo not given) | 99.2% (inactive) |
| COc1cc(Cn2cc3c(c2)-c2onc(CN4CCOCC4)c2CC3)cc(OC)c1OC | 87.1% (inactive) |
| COc1c(N2CC3CCCNC3C2)c(F)cc2c(=O)c(C(=O)N/N=C/c3ccc(Br)cc3)cn(C3CC3)c12 (stereo not given) | 91.4% (inactive) |
| CCN(CC)CCn1c2ccc(O)cc2c2sc3cc(OC)ccc3c(=O)c21 | 72.6% (inactive) |
| COc1ccc(-c2nc3cccc(O)c3c(=O)n2Cc2ccccc2)cc1COc1ccc(NC(C)=O)cc1 | 56.2% [3 µM] (inactive) |
| O=C(CSc1nc2ccccc2c(=O)n1-c1ccccc1)Nc1ccc(-c2nc3ccc([N+](=O)[O-])cc3[nH]2)cc1 | 82% (inactive) |
| COc1cc(-c2ccc3ncnc(NCc4ccccc4)c3c2)cnc1OC | 68.3% (inactive) |
| CCNC(=O)N1CCc2cc(OC)c(OCCc3ccc(OC)cc3)cc2C1c1ccc(OC)cc1C (stereo not given) | 33.5% (inactive) |
| COc1cc(Cn2cc3c(c2)-c2onc(CN4CCCC4)c2CC3)cc(OC)c1OC | 88.4% (inactive) |
| CS(=O)(=O)Nc1cc(-c2ccc3ncc(C#N)c(N[C@H](CO)c4ccccc4)c3c2)cnc1Cl | 56.2% (inactive) |
| NC(N)=Nc1ccc(Nc2cccc(Oc3ccc(Cl)c(C(F)(F)F)c3)c2)cn1 | 36.5% (inactive) |
| Cc1[nH]c(C(=O)Nc2ccccc2OCc2cccc(C(=O)N3CCC[C@@H](N)C3)c2)c(Cl)c1Cl | -67.4% (active) |
| CC(C)(C)c1ccc(C(=O)Nc2sc3c(c2C(N)=O)CC/C(=N\O)C3)cc1 | 17.5% (inactive) |
| Cn1ccnc1C(=O)/C=C/c1ccc(NC(=O)c2ccc(F)cc2)cc1 | 45.3% (inactive) |
| O=C(NNc1nc2cc(F)ccc2n2c(CN3CC4CNCC4C3)ccc12)c1cnccn1 (stereo not given) | 25% (inactive) |
| O=C(NCCN1CCCC1)c1ccc(-c2nc3ccc4[nH]ncc4c3c3c2CCCC3)cc1 | 13.6% (inactive) |
